Data reported in PubChem BioAssay (NCI).
This is part of a sample that, as a whole, favours compounds with a hit. Of some 79,000 tested, about 15% had one in any assay. Values without a mark were called inactive. The source made the active and inactive calls. Cut-off read from the data, not from the text of the source: active = growth inhibition above about 70%; inactive = the rest.

Legend:
[1] = NCI Yeast Anticancer Drug Screen. Data for the rad50 strain (AID 155);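 note: 0% = growth of vehicle-only cultures of the same strain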; settings: S. cerevisiae rad50 strain growth inhibition, hits give high values
In short: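 Genetically altered yeast (DNA repair pathway); compound treatment; growth inhibition vs vehicle ctrl.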

[2] = NCI Yeast Anticancer Drug Screen. Data for the mec2-1 strain (AID 157); settings: S. cerevisiae mec2-1 strain, hits give high values
In short: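 Vehicle-treated cultures served as reference for growth inhibition of compound-exposed mec2-1 yeast.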

[3] = NCI Yeast Anticancer Drug Screen. Data for the sgs1 mgt1 strain (AID 161);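 note: 0% = growth of cultures given vehicle only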; settings: S. cerevisiae sgs1 mgt1 strain, hits give high values
In short: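 Test agents were incubated with a DNA-repair-mutant yeast strain. Growth was then read and compared against vehicle-treated controls.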

[4] = NCI Yeast Anticancer Drug Screen. Data for the cln2 rad14 strain (AID 165);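 note: 0% = growth equal to vehicle treated cultures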; settings: S. cerevisiae cln2 rad14 strain, hits give high values
In short: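 Each compound was tested on cln2 rad14 yeast. Inhibition of growth was calculated against vehicle-exposed controls.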

[5] = NCI Yeast Anticancer Drug Screen. Data for the bub3 strain (AID 167); settings: S. cerevisiae bub3 mutant strain, hits give high values
In short: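 Yeast carrying a defined mutation is treated with each compound, and growth is compared with that of vehicle-exposed cells to give inhibition.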

[6] = NCI Yeast Anticancer Drug Screen. Data for the mlh1 rad18 strain (AID 175); settings: S. cerevisiae mlh1 rad18 strain growth inhibition, hits give high values
In short: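 Vehicle-treated cultures served as the reference for growth inhibition in a yeast strain carrying DNA damage repair alterations exposed to each compound.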

[7] = at 5.0 µM (retest, dose inferred, filed as 0.5)
[8] = at 50.0 µM (retest, dose inferred, filed as 5.0)

Structure (SMILES) | growth inhibition [1, 7] | growth inhibition [1, 8] | growth inhibition ([1]; at 50.0 µM) | growth inhibition [2, 7] | growth inhibition [2, 8] | growth inhibition ([2]; at 50.0 µM) | growth inhibition [3, 7] | growth inhibition [3, 8] | growth inhibition ([3]; at 50.0 µM) | growth inhibition [4, 7] | growth inhibition [4, 8] | growth inhibition ([4]; at 50.0 µM) | growth inhibition [5, 7] | growth inhibition [5, 8] | growth inhibition ([5]; at 50.0 µM) | growth inhibition [6, 7] | growth inhibition [6, 8] | growth inhibition ([6]; at 50.0 µM)
O=[N+]([O-])C(=C(Nc1ccccc1)Nc1ccccc1)/C(Cl)=C(\Cl)Br | -7% | 99% (active) | 98.7% (active) | 11% | 99% (active) | 99.5% (active) | 6% | 99% (active) | 99.3% (active) | 22% | 99% (active) | 99.3% (active) | -11% | 99% (active) | 99.2% (active) | 32% | 99% (active) | 99.2% (active)
Cc1cc2c(cc1C)C(=O)OC2=O | 1% | 14% | 72% (active) | -1% | -1% | 45.5% | 2% | 1% | 36.3% | 1% | -1% | 31.6% | -3% | 5% | 83.5% (active) | -2% | 5% | 41.5%
CCNc1ccccc1C | 3% | 91% (active) | 98.7% (active) | -1% | 88% (active) | 98.2% (active) | -2% | 86% (active) | 97% (active) | 2% | 97% (active) | 96.4% (active) | 7% | 82% (active) | 97.7% (active) | 3% | 97% (active) | 98.3% (active)
CCCCCCCCCCNC(=O)C[n+]1cccc(C(=O)NCc2ccccc2)c1 | 8% | 99% (active) | 99.5% (active) | -1% | 100% (active) | 99.7% (active) | 5% | 100% (active) | 99.5% (active) | 14% | 99% (active) | 98.8% (active) | 8% | 99% (active) | 99.4% (active) | 11% | 99% (active) | 99.5% (active)
CCN(CC)c1ccc(N=Nc2ccc(Br)cn2)c(O)c1 | -1% | 51% | 96.8% (active) | -4% | 84% (active) | 95.5% (active) | -3% | 79% (active) | 97.1% (active) | -2% | 46% | 94.7% (active) | 1% | 71% (active) | 97.2% (active) | -1% | 77% (active) | 97.2% (active)
CC(=O)OC1C(O)C(C)OC(OC(=O)C2CCC3C(C2)OC2(CC(OC(=O)/C=C/c4ccccc4)C(C)CO2)C32CO2)C1OC1OC(C)C(O)C(O)C1O (stereo not given) | 23% | 97% (active) | 88% (active) | 18% | 98% (active) | 89.9% (active) | 26% | 98% (active) | 47.1% | 17% | 92% (active) | 75.6% (active) | 21% | 97% (active) | 88% (active) | 34% | 97% (active) | 88% (active)
CN(C)c1ccccc1CC(c1c[nH]c2ccccc12)c1c[nH]c2ccccc12 | 82% (active) | 90% (active) | 84.8% (active) | 73% (active) | 93% (active) | 89.5% (active) | 67% | 91% (active) | 87.6% (active) | 50% | 94% (active) | 86.2% (active) | 66% | 91% (active) | 85.2% (active) | 92% (active) | 87% (active) | 82% (active)
CCCCCCCCCCCCOC(=O)C[N+]1(C)CCCCC1 | 92% (active) | 99% (active) | 43.5% | 93% (active) | 99% (active) | 99.8% (active) | 99% (active) | 99% (active) | 39.4% | 67% | 99% (active) | 98.5% (active) | 99% (active) | 99% (active) | 99.7% (active) | 33% | 99% (active) | 99.5% (active)
C=C(CN(C)C)C(=O)c1ccc(C)cc1C | 34% | 99% (active) | 99.4% (active) | 18% | 99% (active) | 99.5% (active) | 64% | 99% (active) | 99.4% (active) | 24% | 99% (active) | 99.3% (active) | 77% (active) | 99% (active) | 56% | 74% (active) | 99% (active) | 99.2% (active)
CC(C)=CC(=O)OC(CCCc1ccccc1)c1ccc2c(c1)OCO2 (stereo not given) | 5% | -5% | -4.6% | 7% | -16% | -13.2% | -6% | 9% | -4.75% | 0% | 3% | 0.35% | 35% | 33% | 50% | 2% | 14% | -8.25%
